Source: PubChem BioAssay AID2590 (National Center for Advancing Translational Sciences (NCATS), 2010)
Values joined by “and” are separate entries in the source; they are usually repeats but may differ in a detail not shown here. Identical values can stand only once. Inconclusive results are not listed. Values without a mark were called inactive. Active and inactive are the calls of the source. The call rests on the fitted dose curve; in most records, active means well fitted curve in the direction sought with a large enough effect; inconclusive means small, poorly fitted or top-dose-only effect, or another doubt; inactive means no such curve, though single readings can be large or run the other way.

target: Lysosomal acid glucosylceramidase (Homo sapiens) (UniProt P04062); assay: qHTS Assay for Inhibitors and Activators of N370S glucocerebrosidase as a Potential Chaperone Treatment of Gaucher Disease: Primary Screen Confirmation; settings: N370S glucocerebrosidase enzyme activity, fluorogenic substrate; series mostly up to 54 µM; activity change, negative = inhibition: at the top concentration;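 on Potency: enzyme source is Gaucher patient spleen homogenate not purified recombinant protein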;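 on activity change, negative = inhibition: 0% = enzyme with DMSO and -100% = no enzyme basal signal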
Sequence (P04062 whole entry N409S): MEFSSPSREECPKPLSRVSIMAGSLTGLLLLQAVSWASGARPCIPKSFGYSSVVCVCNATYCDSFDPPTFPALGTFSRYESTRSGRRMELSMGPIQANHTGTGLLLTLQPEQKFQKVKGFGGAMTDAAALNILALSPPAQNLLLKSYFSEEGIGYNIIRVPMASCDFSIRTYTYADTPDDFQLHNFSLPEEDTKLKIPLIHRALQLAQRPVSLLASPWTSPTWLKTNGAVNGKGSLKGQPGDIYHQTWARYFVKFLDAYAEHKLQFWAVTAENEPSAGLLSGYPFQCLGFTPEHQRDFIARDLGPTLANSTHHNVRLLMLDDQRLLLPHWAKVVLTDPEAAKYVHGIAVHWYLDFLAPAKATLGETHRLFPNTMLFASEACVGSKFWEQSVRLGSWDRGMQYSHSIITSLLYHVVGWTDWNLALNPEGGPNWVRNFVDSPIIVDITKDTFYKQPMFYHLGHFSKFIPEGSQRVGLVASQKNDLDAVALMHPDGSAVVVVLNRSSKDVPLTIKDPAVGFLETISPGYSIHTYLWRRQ
Summary of the method: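 Patient-spleen homogenate carrying N370S GC (27 ug) in pH 5.0 citrate buffer with 0.01% Tween-20, 1 mM 4-methylumbelliferyl-beta-glucoside, 40 min at 37C; fluorescence 365/440 nm after NaOH/glycine stop; AC50 from Hill fits.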
Potency means the concentration at half of the fitted maximal effect.

Compound	activity change, negative = inhibition	Potency
COc1ccc(-c2cc3ccc(OCC(C)=O)cc3oc2=O)cc1	28.4%	
Cc1cc(C)cc(S(=O)(=O)N2CCN(c3nc(-c4cccs4)nc4ccccc34)CC2)c1		1.03 µM (active)
O=S(=O)(c1ccccc1)N1CCN(c2nc(-c3cccs3)nc3ccccc23)CC1		1.46 µM (active) and 919 nM (active)
CCN1CCN(C(=O)CCN(CC(C)C)c2nc(-c3cccs3)nc3ccccc23)CC1		20.2 µM (active)
Cc1ccc(S(=O)(=O)N(C)CCCN(C)c2nc(-c3cccs3)nc3ccccc23)cc1		2.53 µM (active)
CCOC(=O)c1ccc(S(=O)(=O)N2CCN(c3nc(-c4ccccc4)nc4ccccc34)CC2)cc1		5.17 µM (active)
Oc1cccc(Nc2nc(-c3ccccc3Cl)nc3ccccc23)c1		2.06 µM (active)
COc1ccc2cc(C(=O)NCc3ccccc3)c(=O)oc2c1	1.63%	
CN1CCN(CCCNC(=O)c2ccc(/C=C3\Oc4ccccc4N(Cc4ccccc4F)C3=O)cc2)CC1	-18.7%	
N#Cc1cccc(S(=O)(=O)N2CCN(c3nc(-c4cccs4)nc4ccccc34)CC2)c1		2.01 µM (active)
O=S(=O)(c1ccc(Cl)cc1)N1CCN(c2nc(-c3ccc(F)cc3)nc3cc(Cl)ccc23)CC1	1.27%	
NCCCN(Cc1ccc(Cl)c(Cl)c1)c1ccccn1	-26.1%	
O=S(=O)(c1ccc(Cl)cc1)N1CCN(c2nc(-c3ccccc3)nc3ccccc23)CC1		5.8 µM (active)
Cc1ccc(S(=O)(=O)N2CCN(c3nc(-c4ccc(CN5CCOCC5)s4)nc4ccccc34)CC2)cc1		11.3 µM (active)
Cc1cc(C)n2ncc(C(=O)Nc3cccc(O)c3)c2n1	-2.41%	
